Compound activity as filed in PubChem BioAssay.
Most compounds without a hit are left out; they make up all but 2.6% or so of the library.
eIF4H inh: inhibitors of RNA binding by human eIF4H. Q15056. eIF4H fluorescence polarization binding assay. inhibition, % at 35 µM. 290,000 tested, 0.94% active. AID 2012;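 further: calls also rest on retests at 20 µM and on dose response follow-up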
AI-2 QS modul: modulates the Vibrio harveyi AI-2 quorum sensing system; AID 2094; Vibrio harveyi JMH597 AI-2 luminescence/OD600 ratio, 9 h; active compounds read low; strain lacks LuxN and CqsS sensors; 0 = neutral-control median; activity change, % at 7.5 µM; 300,000 tested, 0.4% active; in the data active means activity change below about -75%, passing the limit was not always enough; inconclusive means no clear call, values can overlap the other calls;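 further: luminescence divided by OD600 gain over 9 h not by final OD600 alone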
PABP polyA inh: blocks human PABP binding to poly(A) RNA | P11940 | fluorescence polarization | 290,000 tested, 1% active | calls only at 35 µM;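 further: calls also rest on retests at 20 µM and on dose response follow-up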
ABCB6 inh MLPCN: human ABCB6 transporter inhibition; K562-ABCB6 porphyrin accumulation, flow cytometry, 1 h; active compounds read low; fluorescence ratio to DMSO, % at 10 µM; 360,000 tested, 0.19% active; AID 602162;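 active means fluorescence ratio to DMSO below 75%, the collection mean minus 3 SD; inconclusive means too few cells collected in the well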;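 further: signal is porphyrin accumulated inside mitochondria; 100% equals median channel fluorescence of DMSO control wells; lower ratio means ABCB6 inhibition with less porphyrin fluorescence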
MLLE-PAM2 inh: blocks PAM2 peptide binding to the PABP1 MLLE domain; P11940; GST-MLLE / FITC-PAM2 fluorescence polarization; inhibition, % at 20 µM; 360,000 tested, 0.36% active; in the data active means inhibition above about 35%, passing the limit was not always enough;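 further: plate controls were DMSO wells with GST-MLLE for no effect and wells lacking GST-MLLE protein for full effect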
PHOSPHO1 inh: inhibitors of human PHOSPHO1 phosphatase | recombinant PHOSPHO1, absorbance phosphatase assay | inhibition, % at 13.3 µM | 290,000 tested, 1.1% active; in the data active means inhibition above about 60%
Target sequence (Q8TCT1 whole entry, looked up): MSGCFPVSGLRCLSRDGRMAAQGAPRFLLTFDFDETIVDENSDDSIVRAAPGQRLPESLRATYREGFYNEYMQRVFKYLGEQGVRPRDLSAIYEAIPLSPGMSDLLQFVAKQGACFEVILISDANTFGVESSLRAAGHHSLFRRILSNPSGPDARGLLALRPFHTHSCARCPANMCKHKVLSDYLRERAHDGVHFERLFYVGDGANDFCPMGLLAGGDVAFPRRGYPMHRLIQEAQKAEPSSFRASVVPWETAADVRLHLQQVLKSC
* marks the source's active call; other numbers are inactive results; i = inactive; ? = inconclusive; / = no result shown; + = active, no number. Unless noted, how the calls were made is not given here.

SMILES	eIF4H inh	AI-2 QS modul	PABP polyA inh	ABCB6 inh MLPCN	MLLE-PAM2 inh	PHOSPHO1 inh
Cc1ccc(NC(=O)CN(C)CC(=O)Nc2ccccc2Oc2ccccc2)cc1	-1	14	i	91	-5	24
COc1ccc(C(=O)NC(=S)NCc2cccnc2)cc1[N+](=O)[O-]	-5	21	i	78	38*	-8
CCNC(=O)C1(C)CCCN(Cc2ccccc2-c2ccccc2)C1 (centres undefined)	/	/	/	89	14	/
O=C(CSc1nnc2c3ccccc3c3ccccc3c2n1)Nc1ccccc1	0	10	i	/	/	-106
COc1ccc(NC(=O)Nc2ccc(OCc3ccccc3)cc2)cn1	?	4	?	98	66*	-6
O=C1C(Cl)=C(N2CCN(Cc3ccccc3)CC2)C(=O)N1Cc1ccccc1	18	17	i	92	65*	16
Cc1ccc(N(CC(=O)NC2CCCCC2)C(=O)CCCC(=O)Nc2ccccn2)cc1	79*	-1	+	92	0	52
Nn1cc(-c2ccccc2)nc1SCC(=O)NC1CCS(=O)(=O)C1 (centres undefined)	8	6	i	89	16	88*
CCCOc1ccc(C(=O)Nc2nc(C)c(Cc3ccc4c(c3)OCO4)s2)cc1	1	16	i	100	6	-7
CCCc1c(C(=O)N/N=C(\C)CCc2ccccc2)nnn1-c1nonc1N	-11	18	i	99	-1	67*
Cc1nnc(NC(=O)CSc2nc(C(C)C)nc3ccccc23)s1	-4	26	i	97	37*	26
O=C1N=c2ccccc2=C1c1sc(Nc2ccc(O)cc2)nc1O	?	/	i	95	18	-20
CC(=O)Nc1ccc(-c2cn3ccsc3n2)cc1	-3	-4	i	93	5	23
O=C(/C=C/c1ccco1)Nc1ccccc1C(=O)O	95	29	+	97	16	-14
Cc1nonc1C(=O)N/N=C/c1ccc(O)cc1O	9	-88*	i	93	-1	3
CCc1nc2ccc(C(=O)NCCOc3ccc(OC)cc3)cn2c1N(C)C(=O)Cc1ccccc1	/	/	/	105	-3	/
CCc1nnc(NC(=O)CSc2nnc(COc3ccccc3)n2Cc2ccccc2)s1	-5	10	i	97	-4	60*
CC(C)(C)c1ccc(C(=O)N2CCC2(C)C(=O)NCc2cccs2)cc1 (centres undefined)	/	/	/	102	-9	/
CSc1ccc(OC2(C)CCN(Cc3ccc(-c4ccccn4)cc3)C2)cc1 (centres undefined)	/	/	/	94	17	/
O=C(O)CCN1C(=O)/C(=C/c2cn(-c3ccccc3)nc2-c2cccs2)SC1=S	65	/	i	102	-29	78*
O=C(Nc1cccs1)Nc1nnc([C@@H]2C[C@H](O)[C@@H](CO)O2)s1	/	/	/	100	37	/
COc1ccc(NC(=O)CNS(=O)(=O)c2ccc(Cl)cc2)cc1	3	11	i	96	14	-18
COc1cc(C(=O)OCC(=O)Nc2ccc(F)cc2F)cc(OC)c1OC	72*	18	+	96	-3	23
O=C(CSc1nc2ccccc2n1CCc1ccccc1)NC1CCS(=O)(=O)C1 (centres undefined)	11	9	i	104	-95	97*
COc1ccc(NC(=O)c2csc(Cc3ccccc3)n2)cc1	-4	-6	i	134	-2	8
SMILES	eIF4H inh	AI-2 QS modul	PABP polyA inh	ABCB6 inh MLPCN	MLLE-PAM2 inh	PHOSPHO1 inh
O=C(NC(=S)Nc1cccc2cc(O)ccc12)c1ccco1	1	17	i	103	38	16
Fc1cccc2sc(Nc3nnc(-c4ccco4)o3)nc12	61*	19	+	97	-1	-31
O=C1NC[C@H](CCCCN2C[C@H](Cc3ccc(O)cc3)N(Cc3ccccc3)C(=O)C2=O)N(CCc2ccc(O)cc2)C1=O	/	/	/	96	/	/
Cc1ccccc1S(=O)(=O)NC(=O)C1(C)CCN1C(=O)Cc1cccs1 (centres undefined)	/	/	/	98	11	/
Cc1c(C)n(CC(O)CSc2ccccc2)c2ccccc12 (centres undefined)	/	/	/	101	/	/
COc1ccc(CNC(=O)c2cc(-c3ccccc3O)n[nH]2)cc1	-6	-58	i	96	1	15
Cc1ccc(S(=O)(=O)Nc2ccc(O)c(Sc3ncn[nH]3)c2)cc1	4	19	i	93	-2	23
O=C(NC1CCCCCC1)c1cc(=O)[nH]c2ccc(S(=O)(=O)N3CCOCC3)cc12	4	42	i	101	-35	16
COc1ccc(C(=S)NC2CCCCC2)cc1	-4	13	i	110	24	88*
CC1(C(=O)O)CCCN1C(=O)c1cc2ccccc2s1 (centres undefined)	/	/	/	96	-4	/
CCCN1CCN(CCCNC(=O)CN2C(=O)COc3ccc(C(C)(C)C)cc32)CC1	/	/	/	99	-19	/
COc1ccccc1NS(=O)(=O)c1cc(NC(=O)c2cccs2)ccc1N1CCCC1	-11	40	i	98	24	64*
Cc1c(O)nc2ccccn2c1=O	-12	12	i	98	10	-31
Cc1ccc(Nc2nc(CSc3nnnn3C)cs2)cc1	-7	9	i	101	-2	11
COc1ccc(-c2noc(CSc3nc(-c4ccccc4)cc(=O)[nH]3)n2)cc1	-8	27	i	103	-112	102*
CCc1nc2ccc(C(=O)Nc3ccc4c(c3)OCC(=O)N4)cn2c1N(C)Cc1nccn1C	/	/	/	96	-4	/
Cc1cc(C)cc(C(O)c2ncc(-c3cccc(F)c3)[nH]2)c1 (centres undefined)	/	/	/	97	8	/
CC(=O)Nc1ccccc1OCC(=O)c1cc(C)n(Cc2cccs2)c1C	-14	28	i	88	9	-10
O=C1c2cccc3c([N+](=O)[O-])ccc(c23)C(=O)N1c1ccc(Cl)cn1	21	37	i	163	62	93*
O=C(c1ccco1)[C@@H]1[C@@H]2C(=O)N(c3ccc(F)cc3)C(=O)[C@@H]2C2c3ccccc3C=CN21 (some centres undefined)	70	16	+	/	/	55
CC(C)C[C@@H]1CC2=C(C(=O)OC(C)(C)O2)[C@H](CCc2ccccc2)O1	/	/	/	95	/	/
C=CCn1c(Cc2cccs2)nnc1SCC(=O)c1cccc(Br)c1	-5	19	i	91	-68	68*
O=C(CN1C(=O)S/C(=C\c2ccccc2)C1=O)NNC(=O)c1ccccc1O	7.4*	22	+	100	5	2
Cc1cc(N2CCN(C(c3ccnc4ccccc34)c3nnnn3-c3c(C)cccc3C)CC2)c2ccccc2n1 (centres undefined)	/	/	/	96	/	/
CCCOc1ccc(C(=O)NC(=S)Nc2nc3ccccc3s2)cc1	-2	8	i	99	-44	85*
COc1cccc(C(C)(O)c2nc(-c3ccc4c(c3)OCO4)cs2)c1 (centres undefined)	/	/	/	92	3	/
COc1ccc(S(=O)(=O)Nc2ccc3c(c2)OCCO3)cc1Cl	-8	24	i	100	-4	14
